Bioassay records deposited in PubChem BioAssay by National Center for Advancing Translational Sciences (NCATS).
Most compounds without a hit are left out; they make up all but 9.9% or so of the library.
SW480 rereplic = DNA re-replication induction in SW480 cells | AID 624297 | SW480 DNA re-replication, Hoechst DNA content imaging, 48 h | hit rate 1.8% among 340,000 | Potency, µM (top dose mostly 46.1 µM), usual class: activators; note: nearly all actives have a fitted effect of over 55% in size
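Per well, 250 cells were exposed to pinned compound for 48 hr. Nuclear DNA was visualised with Hoechst (40 min, 37 C) and total object intensity recorded by fluorescence scanning.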
KB-V1 MDR tox = kills drug-selected multidrug resistant KB-V1 cells; hit rate 3.4% among 400,000; Potency, µM (highest dose often 46.1 µM), actives largely listed as cytotoxic; AID 1347076; KB-V1 MDR cells viability, CellTiter-Glo, 72 h; note: nearly all actives have a fitted effect of over 60% in size
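Compound-treated KB-V1 multidrug-resistant cells, 72 h, 37 degrees C; viability by CellTiter-Glo. Fitted qHTS curves give the values.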
MCF10A rereplic = DNA re-replication induction in MCF 10a cells | MCF 10A DNA re-replication, Hoechst nuclear intensity, 48 h | hit rate 2.9% among 350,000 | Potency, µM (doses to about 46.1 µM), actives largely listed as activators; note: nearly all actives have a fitted effect of over 50% in size
IL1B secr inh = inflammasome signaling inhibition, IL-1 beta readout; THP-1 LPS/ATP IL-1B secretion, AlphaLISA, 16 h; stronger effect = lower value; activity change, % at 57.5 µM; hit rate 4.7% among 360,000; AID 743279; in the data active = activity change below about -50%; inconclusive = mostly about -30% to -49%
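Secreted IL-1B measured by AlphaLISA bead assay after 16 h compound exposure of THP-1 cells; compounds (final up to 57.5 uM) added 1 h before LPS (250 ng/mL) and ATP (1.25 mM) stimulation; lower signal means less secretion.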
KB-3-1 cytotox = kills parental KB-3-1 adenocarcinoma cells; KB-3-1 viability, CellTiter-Glo ATP luminescence, 72 h; Potency, µM (doses to about 46.1 µM), most hits filed as cytotoxic; hit rate 1.4% among 400,000; note: nearly all actives have a fitted effect of over 60% in size
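72 h, 37 °C compound treatment of KB-3-1 parental cells; CellTiter-Glo added, 10 min, luminescence read. Data corrected against DMSO-only plates and normalized before curve fitting.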
Numbers stand for hits; ! = not confirmed by another sample. Unless noted, calls come from the whole dose curve; as a rule, active = well fitted curve in the direction sought with a large enough effect; inconclusive = small, poorly fitted or top-dose-only effect, or another doubt; inactive = no such curve, though single readings can be large; an effect the other way counts as inactive or inconclusive.

Screening CC(=O)c1cccc(-c2ccnc3c2CC(C(=O)NCC2CCOCC2)O3)c1 (centres undefined) returned KB-V1 MDR tox inactive, IL1B secr inh inactive and KB-3-1 cytotox 4.6µM.
Cc1cccc(-c2ncc(CN3CCCC(CO)(Cc4ccccc4C)C3)cn2)c1 (centres undefined) was read as SW480 rereplic inactive, KB-V1 MDR tox inactive, MCF10A rereplic inconclusive, IL1B secr inh inactive and KB-3-1 cytotox inactive.
`O=C(c1ccccc1)c1ccc(-n2cnnc2)c([N+](=O)[O-])c1` gave SW480 rereplic inactive, KB-V1 MDR tox inactive, MCF10A rereplic inactive, IL1B secr inh -77.7 and KB-3-1 cytotox inactive.
Screening COc1cc(OC)c(C2=NOC(C(=O)NCc3cccnc3)C2)cc1Cl (centres undefined) returned SW480 rereplic inconclusive, KB-V1 MDR tox inactive, MCF10A rereplic inactive, IL1B secr inh inactive and KB-3-1 cytotox inconclusive.
For O=c1oc2ccccc2c(NC2CCCCC2)c1NS(=O)(=O)c1ccc(Br)cc1 the results were SW480 rereplic inconclusive, KB-V1 MDR tox inactive, MCF10A rereplic inactive, IL1B secr inh -70.6 and KB-3-1 cytotox inactive.
For O=C(CSc1ncnc2sc3c(c12)CCCC3)NC1CCS(=O)(=O)C1 (centres undefined) the results were SW480 rereplic inactive, KB-V1 MDR tox 9.2µM, MCF10A rereplic inactive, IL1B secr inh inactive and KB-3-1 cytotox inactive.
`CN(C)CCCN(C(=O)c1ccc(Br)s1)c1nc2cc3c(cc2s1)OCO3` gave SW480 rereplic inactive, KB-V1 MDR tox inconclusive, MCF10A rereplic inactive, IL1B secr inh -100.8 and KB-3-1 cytotox inactive.
Screening COc1cc(OC)c(OC)cc1/C=c1\[nH]c(=O)/c(=C/c2cc(OC)c(OC)cc2OC)[nH]c1=O returned KB-V1 MDR tox inactive and KB-3-1 cytotox inconclusive.
Screening COC(=O)C1=C(C)NC2=C(C(=O)CCC2)C1c1cn(Cc2ccc(Br)cc2)nc1-c1ccccc1 (centres undefined) returned SW480 rereplic inconclusive, KB-V1 MDR tox inactive, MCF10A rereplic inconclusive, IL1B secr inh -62 and KB-3-1 cytotox inactive.
`O=C(NCCCN1CCCCC1)c1ccc2c(c1)NC(=O)c1ccccc1S2` gave SW480 rereplic inactive, KB-V1 MDR tox inactive, MCF10A rereplic inactive, IL1B secr inh inactive and KB-3-1 cytotox inactive.
Screening COCCN1CC(=O)N(c2cccc(C)c2C)C(c2ccc(Cl)cc2)C1=O (centres undefined) returned SW480 rereplic inactive, KB-V1 MDR tox inactive, MCF10A rereplic inactive, IL1B secr inh inactive and KB-3-1 cytotox inactive.
Screening COc1cccc(-c2nc(NC3CCCC3)c3ccccc3n2)c1O returned SW480 rereplic inactive, KB-V1 MDR tox inactive, MCF10A rereplic inconclusive, IL1B secr inh inactive and KB-3-1 cytotox inactive.
Screening O=C(Nc1cc(Cl)ccc1N1CCOCC1)c1ccc2c(c1)OCCO2 returned SW480 rereplic inactive, KB-V1 MDR tox inactive, MCF10A rereplic inactive, IL1B secr inh -70.5 and KB-3-1 cytotox inactive.
CC(C)Cc1nc(N2CCN(C(=O)c3ccco3)CC2)c(C#N)c2c1CCC2 was read as SW480 rereplic inactive, KB-V1 MDR tox inconclusive, MCF10A rereplic 21µM, IL1B secr inh inactive and KB-3-1 cytotox inconclusive.
Screening CCn1c(N2CCN(C(=O)c3ccco3)CC2)nc2ccccc21 returned SW480 rereplic inactive, KB-V1 MDR tox inactive, MCF10A rereplic inactive, IL1B secr inh inactive and KB-3-1 cytotox inactive.
`Cc1ccn2c(Nc3ccccc3)c(-c3ccccn3)nc2c1` gave SW480 rereplic inconclusive, KB-V1 MDR tox inconclusive, MCF10A rereplic 16µM, IL1B secr inh inactive and KB-3-1 cytotox inconclusive.
For CC(=O)Nc1ccc(-c2ccnc3c2CC(C(=O)NCC2CCOCC2)O3)cc1 (centres undefined) the results were KB-V1 MDR tox inactive, IL1B secr inh inactive and KB-3-1 cytotox 5.8µM.
`CCCOc1ccc(/C=N/O)cc1` gave SW480 rereplic inactive, KB-V1 MDR tox inactive, MCF10A rereplic inactive, IL1B secr inh inactive and KB-3-1 cytotox inactive.
Screening Cc1ccn2c(=O)nc(SCC(=O)NCCc3ccccc3)nc2c1 returned SW480 rereplic inactive, KB-V1 MDR tox inactive, MCF10A rereplic inactive, IL1B secr inh inactive and KB-3-1 cytotox inactive.
`CCCS(=O)(=O)NC(=O)C1(C)CCCN(C(=O)COc2ccccc2)C1` (centres undefined) gave KB-V1 MDR tox inactive, IL1B secr inh inactive and KB-3-1 cytotox inactive.
For O=C1NC(c2ccccc2)N=C2Oc3ccccc3C=C12 (centres undefined) the results were SW480 rereplic inconclusive, KB-V1 MDR tox 4.1µM, MCF10A rereplic inconclusive, IL1B secr inh -54 and KB-3-1 cytotox 1.3µM.
Screening Cc1cc(C)cc(C(=O)Nc2c3c(nn2-c2ccccc2C)CS(=O)(=O)C3)c1 returned KB-V1 MDR tox inactive and KB-3-1 cytotox inactive.
For CCCCOCCCNC(=O)C[C@@H]1C[C@@]2(C(=O)OC)CCCCC=C2N(Cc2ccccc2)C1=O the results were KB-V1 MDR tox inconclusive, IL1B secr inh inactive and KB-3-1 cytotox inactive.
Screening COc1cc(C(=O)O/N=C2/C=CC(=O)C(C)=C2C)cc(OC)c1OC returned SW480 rereplic 16.4µM, KB-V1 MDR tox inconclusive, MCF10A rereplic 23.1µM, IL1B secr inh inactive and KB-3-1 cytotox inconclusive.
COc1ccc(CN(C)C(C)C(=O)Nc2ccc(S(=O)(=O)N3CCCCC3)cc2)c(OC)c1 (centres undefined) was read as SW480 rereplic inconclusive, KB-V1 MDR tox inactive, MCF10A rereplic 18µM, IL1B secr inh inconclusive and KB-3-1 cytotox inactive.
CN(C)CCNC(=O)c1cc2c(s1)-c1ccc(Cl)cc1SC2 was read as SW480 rereplic inconclusive, KB-V1 MDR tox inactive, MCF10A rereplic 20.6µM, IL1B secr inh inactive and KB-3-1 cytotox inconclusive.
Cc1ccc(Cl)cc1NC(=O)C(C)n1nc(-c2ccccc2)ccc1=O (centres undefined) was read as KB-V1 MDR tox inactive and KB-3-1 cytotox inactive.
For N#Cc1nc(N)nc(N2CCCCC2)n1 the results were KB-V1 MDR tox inactive and KB-3-1 cytotox inactive.
`COc1ccc(-n2nc(C(=O)NCC(=O)N3CCCC3)c3ccccc3c2=O)cc1Cl` gave SW480 rereplic inactive, KB-V1 MDR tox inconclusive, MCF10A rereplic inactive, IL1B secr inh inactive and KB-3-1 cytotox inactive.
`COC(=O)[C@@]12C[C@@H](CC(=O)NCc3cccc(C(F)(F)F)c3)C(=O)N(CCc3ccc(OC)c(OC)c3)C1=CCC(C)(C)C2` gave KB-V1 MDR tox 16µM, IL1B secr inh inconclusive and KB-3-1 cytotox inconclusive.
Screening Cc1cc(NC(=O)CCC(=O)N(c2ccc(F)cc2)C(C(=O)NC2CCCC2)c2ccc(C)o2)no1 (centres undefined) returned SW480 rereplic inactive, KB-V1 MDR tox inactive, MCF10A rereplic inactive, IL1B secr inh inactive and KB-3-1 cytotox inactive.
For CC(C)NC(=S)NC(=O)/C=C/c1ccc(F)cc1 the results were SW480 rereplic inactive, KB-V1 MDR tox inactive, MCF10A rereplic inconclusive, IL1B secr inh -53.3 and KB-3-1 cytotox inactive.
Screening Cc1cccc(NC(=S)N(CCN2CCOCC2)Cc2cc3cc4c(cc3[nH]c2=O)OCO4)c1 returned SW480 rereplic inactive, KB-V1 MDR tox inactive, MCF10A rereplic inactive, IL1B secr inh inactive and KB-3-1 cytotox inactive.
For COc1ccc(NC(=O)C2(c3cccs3)CCOCC2)cc1Cl the results were KB-V1 MDR tox inactive and KB-3-1 cytotox inactive.
